The record followed here is PubChem BioAssay (NCI).

Structures are written as SMILES. This is part of a sample that, as a whole, favours compounds with a hit. Of some 83,000 tested, about 20% had one in any assay.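 Values shown are percent growth following 48 h exposure of cells in 96-well plates to a single concentration of compound; below 10 was considered active.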 Values without a mark were called inactive. Calls of active or inactive are those of the source.

Test in all cases: NCI-60 one-dose screen, 48 h (100 = growth as untreated, 0 = no growth, -100 = all killed)
The test system of assay [1] is SK-MEL-2 melanoma. As to conditions: 10 µM unless noted.
Assay [2] deals with EKVX NSCLC. As to conditions: 10 µM unless noted.
Assay [3] deals with SN12C renal. Particulars: 10 µM unless noted.
In assay [4] the test system is UO-31 renal. Particulars: 10 µM unless noted.
The subject of assay [5] is TK-10 renal. As to conditions: 10 µM unless noted.
In assay [6] the test system is ACHN renal. Particulars: 10 µM unless noted.
The subject of assay [7] is CAKI-1 renal. As to conditions: 10 µM.
For assay [8], the system named is A498 renal. Particulars: 10 µM unless noted.
Assay [9] deals with CCRF-CEM leukemia. As to conditions: 10 µM unless noted.
Assay [10] has as its system MOLT-4 leukemia. Particulars: 10 µM unless noted.
The subject of assay [11] is SR leukemia. Particulars: 10 µM unless noted.
In assay [12] the test system is RPMI-8226 leukemia. As to conditions: 10 µM unless noted.
Assay [13] concerns OVCAR-8 ovarian. As to conditions: 10 µM unless noted.
Assay [14] concerns OVCAR-5 ovarian. As to conditions: 10 µM unless noted.
The subject of assay [15] is OVCAR-4 ovarian. As to conditions: 10 µM unless noted.
In assay [16] the test system is SK-OV-3 ovarian. As to conditions: 10 µM unless noted.
Assay [17] deals with IGROV1 ovarian. Particulars: 10 µM unless noted.
Assay [18] concerns HS 578T breast. As to conditions: 10 µM unless noted.
In assay [19] the test system is NCI/ADR-RES ovarian. As to conditions: 10 µM unless noted.
The test system of assay [20] is OVCAR-3 ovarian. Particulars: 10 µM unless noted.

For `O=C1c2c(c3c4cc(Br)ccc4[nH]c3c3ccc4ccccc4c23)C(=O)N1CCN1CCNCC1`, the growth in [1] is 113%; in [2] it was 85.9%; in [3] it was 84.8%; in assay [4], 58.7%; in [5] it was 148%; in [6] it was 69.6%. The growth in [7] is 66.1%; in [8], 97.1%; in assay [9] it was 3.91% (active); in [10], 4.47% (active); in [11], -14.3% (active); in assay [12] it was -9.87% (active). In addition, the growth in [13] is 57.3%; in [14], 113%; in assay [15], 103%; in assay [16], 93.6%; in assay [17], 68.5%; in assay [18], 115%. The growth in assay [19] is 69.5%.

As for `COc1ccc(-c2nnc(/N=C3/C(=O)Nc4ccc(Br)cc43)o2)cc1`, the growth is 101% in assay [1]; 91.7% in [2]; 107% in assay [3]; 81.3% in [4]; 143% in assay [5]; 93.7% in assay [6]. The growth is 88.8% in assay [7]; 91.9% in assay [8]; 96% in [9]; 96.1% in assay [10]; 97.8% in [11]; 96.2% in assay [12]. Besides, the growth in assay [13] was 99.9%; in [14] it was 107%; in [15] it was 101%; in [16], 108%; in assay [17] it was 91.9%; in assay [18], 116%. Besides, the growth in assay [19] was 102%.

For the compound `Cc1cc2nc(C(Cl)Cl)nc(-c3ccco3)n2n1`, the growth in [1] is 103%; in assay [2], 63.8%; in assay [3], 93.7%; in assay [4], 90.7%; in assay [5], 89.5%; in assay [6], 22%. Also, the growth in [7] was 51.2%; in assay [8], 51.7%; in assay [9], 98.2%; in assay [10] it was 74.3%; in assay [11], 86.8%; in assay [12], 44.3%. For the same compound, the growth in assay [13] was 80.5%; in assay [14], 75.8%; in assay [15] it was 79.5%; in assay [16], 93.3%; in [17] it was 91.1%; in assay [20], 22.4%. In addition, the growth in assay [19] was 62.6%.

Take `Cc1ccc(-n2cc(/C=C/C(=O)c3ccc(S(C)(=O)=O)cc3)c(-c3ccc(S(C)(=O)=O)cc3)n2)cc1`: the growth in assay [1] is 107%; in assay [2], 93.2%; in assay [3], 89.7%; in [4], 85.5%; in assay [5] it was 127%; in assay [6], 93.3%. Moreover, the growth is 89.2% in [7]; 84.6% in [8]; 77.5% in assay [9]; 71.9% in assay [10]; 44% in assay [11]; 92.3% in [12]. Further, the growth in assay [13] is 97.5%; in [14], 98.3%; in assay [15] it was 109%; in [16], 105%; in assay [17] it was 69.2%; in [20], 75.9%. Further, in [19], the growth was 64%.

`C#CCOc1ccc(/C=N/Nc2nc(-c3cc(Cl)ccc3Cl)cs2)cc1`: the growth in assay [1] is 113%; in assay [2], 73.6%; in [3], 88.7%; in assay [4] it was 68.5%; in assay [5], 148%; in assay [6] it was 97.8%. Besides, the growth was 77.1% in assay [7]; 83.6% in [8]; 94.7% in assay [9]; 86.3% in assay [10]; 87.8% in assay [11]; 76.8% in [12]. The growth in [13] was 93.5%; in assay [14], 99.5%; in assay [15] it was 52.8%; in assay [16], 97.9%; in [17], 64.4%; in assay [18], 98.3%. The growth in [19] was 95%.

For `COc1cc(NC2=C(Cl)C(=O)c3nc(C)ccc3C2=O)cc(OC)c1`, the growth is 5.03% (active) in assay [1]; 74.7% in assay [2]; -63.3% (active) in assay [3]; -94.6% (active) in assay [4]; -50.1% (active) in assay [5]; -99.6% (active) in assay [6]. For the same compound, the growth in assay [7] was -96.5% (active); in assay [8] it was 71.1%; in [9], 2.72% (active); in assay [10] it was 8.29% (active); in [11], -3.19% (active); in assay [12], -39.7% (active). Further, the growth is -0.815% (active) in assay [13]; 22% in assay [14]; -93.3% (active) in [15]; 93.8% in [16]; -23.1% (active) in [17]; -32.8% (active) in assay [18]. For the same compound, the growth in [19] is -1.26% (active).

Turning to `O=C1CSC(=O)N1Cc1cc2ccccc2nc1Cl`, the growth in assay [1] was 94.7%; in [2], 98.7%; in assay [3] it was 97.4%; in [4] it was 77.7%; in [5], 98.5%; in [6], 104%. Also, the growth was 86.1% in assay [7]; 106% in assay [8]; 107% in assay [9]; 102% in assay [10]; 98.2% in [11]; 98.8% in assay [12]. Moreover, the growth in assay [13] was 98.7%; in assay [14], 101%; in assay [15], 99.2%; in assay [16], 110%; in assay [17] it was 99.9%; in [18], 97.1%. Moreover, in [19], the growth is 105%.

On to `CCn1c2ccc(/C=N/NS(=O)(=O)CCN(C)C)cc2c2cc(/C=N/NS(=O)(=O)CCN(C)C)ccc21`, for which the growth in assay [1] was 105%; in assay [2], 110%; in [3] it was 99.3%; in assay [4] it was 88%; in assay [5], 88.1%; in assay [6], 97%. Besides, the growth in assay [7] is 82.1%; in assay [8] it was 69.8%; in [9], 103%; in [10] it was 103%; in assay [11], 83.8%; in assay [12] it was 99.8%. Besides, the growth is 104% in assay [13]; 100% in [14]; 99.8% in assay [15]; 104% in [16]; 77.7% in assay [17]; 91.1% in assay [18]. Moreover, in [19], the growth is 98.1%.
